Data: publication PMC7862700, “An all-to-all approach to the identification of sequence-specific readers for epigenetic DNA modifications on cytosine”

Legend:
Test in all cases: DAPPL (digital affinity profiling via proximity ligation, sequencing); 10 mM Tris-HCl pH 7.5, 50 mM NaCl, 1 mM DTT, 4% glycerol, room temperature, 30 min; GST-TFs on glutathione beads, 16-mer random dsDNA library, 0.1% formaldehyde crosslink after washing; high values mean tight binding
[1] = target: T1, FLI1 (Homo sapiens, UniProt Q01543 1-452); conditions: protein: recombinant; tags: N-terminal GST; dsDNA, one strand shown
T1 sequence: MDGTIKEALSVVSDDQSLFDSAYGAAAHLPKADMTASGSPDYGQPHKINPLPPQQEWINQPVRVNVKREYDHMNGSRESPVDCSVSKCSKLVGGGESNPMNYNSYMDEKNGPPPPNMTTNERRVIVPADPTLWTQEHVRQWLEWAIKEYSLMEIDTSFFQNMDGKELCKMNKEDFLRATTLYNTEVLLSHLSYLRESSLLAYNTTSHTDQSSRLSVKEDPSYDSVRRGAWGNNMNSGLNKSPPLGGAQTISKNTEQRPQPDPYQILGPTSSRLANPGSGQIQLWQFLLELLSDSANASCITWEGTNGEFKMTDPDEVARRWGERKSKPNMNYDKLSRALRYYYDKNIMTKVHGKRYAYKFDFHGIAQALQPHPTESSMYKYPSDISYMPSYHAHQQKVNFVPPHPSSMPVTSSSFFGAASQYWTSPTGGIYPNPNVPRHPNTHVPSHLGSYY
Outline: (§1)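 GST fusions of human transcription factors were expressed in yeast and captured with glutathione beads. Once given DNA barcodes and pooled alongside a tag-only sample, they were incubated for 30 min at room temperature with 200 nmole of a random double-stranded 16-mer DNA library in Tris/NaCl/DTT/glycerol buffer, then washed, crosslinked (0.1% formaldehyde), proximity-ligated, PCR-amplified and sequenced on an Illumina NextSeq500. The binding signal of each hexamer is its read frequency for a factor divided by its frequency for the tag-only sample.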

[2] = target: T2, ELK1 (Homo sapiens, UniProt P19419 1-428); conditions: protein: recombinant; tags: N-terminal GST; dsDNA, one strand shown
T2 sequence: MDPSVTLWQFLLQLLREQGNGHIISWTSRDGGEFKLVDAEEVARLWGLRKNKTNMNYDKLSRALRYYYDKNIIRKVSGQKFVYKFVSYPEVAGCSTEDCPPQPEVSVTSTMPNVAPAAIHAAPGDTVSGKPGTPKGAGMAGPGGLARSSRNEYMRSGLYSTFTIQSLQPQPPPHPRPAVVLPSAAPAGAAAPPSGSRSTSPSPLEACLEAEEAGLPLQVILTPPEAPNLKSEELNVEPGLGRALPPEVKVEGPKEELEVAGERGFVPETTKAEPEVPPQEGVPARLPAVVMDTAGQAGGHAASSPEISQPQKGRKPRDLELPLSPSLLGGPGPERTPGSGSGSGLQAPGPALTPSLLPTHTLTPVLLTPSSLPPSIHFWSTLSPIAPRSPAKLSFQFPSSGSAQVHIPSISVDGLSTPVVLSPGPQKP
Outline: as §1

[3] = target: T3, GABPA (Homo sapiens, UniProt Q06546 1-454); conditions: protein: recombinant; tags: N-terminal GST; dsDNA, one strand shown
T3 sequence: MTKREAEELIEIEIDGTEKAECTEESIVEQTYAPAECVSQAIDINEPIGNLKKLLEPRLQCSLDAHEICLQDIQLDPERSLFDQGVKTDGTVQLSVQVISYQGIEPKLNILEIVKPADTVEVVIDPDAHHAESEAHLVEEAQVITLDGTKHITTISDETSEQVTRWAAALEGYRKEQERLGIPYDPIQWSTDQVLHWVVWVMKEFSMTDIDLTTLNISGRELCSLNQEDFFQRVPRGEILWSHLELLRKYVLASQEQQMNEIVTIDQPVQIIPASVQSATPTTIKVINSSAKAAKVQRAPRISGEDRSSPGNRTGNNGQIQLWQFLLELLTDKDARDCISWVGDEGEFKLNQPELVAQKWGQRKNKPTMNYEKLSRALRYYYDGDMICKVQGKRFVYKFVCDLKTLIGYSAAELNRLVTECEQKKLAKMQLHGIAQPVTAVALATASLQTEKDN
Outline: as §1

[4] = target: T4, ERG (Homo sapiens, UniProt P11308 1-479); conditions: protein: recombinant; tags: N-terminal GST; dsDNA, one strand shown
T4 sequence: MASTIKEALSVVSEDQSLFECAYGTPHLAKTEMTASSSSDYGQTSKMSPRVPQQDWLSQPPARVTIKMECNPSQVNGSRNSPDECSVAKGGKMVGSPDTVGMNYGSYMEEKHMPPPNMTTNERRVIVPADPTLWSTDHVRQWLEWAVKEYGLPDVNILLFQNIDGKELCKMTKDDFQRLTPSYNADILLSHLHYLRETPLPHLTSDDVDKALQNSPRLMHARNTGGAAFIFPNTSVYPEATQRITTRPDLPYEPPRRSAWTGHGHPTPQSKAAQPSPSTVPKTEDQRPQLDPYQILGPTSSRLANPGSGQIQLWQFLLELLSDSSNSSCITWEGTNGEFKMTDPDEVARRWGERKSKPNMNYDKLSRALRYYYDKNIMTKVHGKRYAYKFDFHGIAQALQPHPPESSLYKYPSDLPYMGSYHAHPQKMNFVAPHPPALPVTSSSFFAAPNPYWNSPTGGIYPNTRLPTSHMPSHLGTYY
Outline: as §1

[5] = target: ELF1 (Homo sapiens, UniProt P32519 1-619); conditions: protein: recombinant; tags: N-terminal GST; dsDNA, one strand shown
Chain of ELF1 (P32519 whole entry): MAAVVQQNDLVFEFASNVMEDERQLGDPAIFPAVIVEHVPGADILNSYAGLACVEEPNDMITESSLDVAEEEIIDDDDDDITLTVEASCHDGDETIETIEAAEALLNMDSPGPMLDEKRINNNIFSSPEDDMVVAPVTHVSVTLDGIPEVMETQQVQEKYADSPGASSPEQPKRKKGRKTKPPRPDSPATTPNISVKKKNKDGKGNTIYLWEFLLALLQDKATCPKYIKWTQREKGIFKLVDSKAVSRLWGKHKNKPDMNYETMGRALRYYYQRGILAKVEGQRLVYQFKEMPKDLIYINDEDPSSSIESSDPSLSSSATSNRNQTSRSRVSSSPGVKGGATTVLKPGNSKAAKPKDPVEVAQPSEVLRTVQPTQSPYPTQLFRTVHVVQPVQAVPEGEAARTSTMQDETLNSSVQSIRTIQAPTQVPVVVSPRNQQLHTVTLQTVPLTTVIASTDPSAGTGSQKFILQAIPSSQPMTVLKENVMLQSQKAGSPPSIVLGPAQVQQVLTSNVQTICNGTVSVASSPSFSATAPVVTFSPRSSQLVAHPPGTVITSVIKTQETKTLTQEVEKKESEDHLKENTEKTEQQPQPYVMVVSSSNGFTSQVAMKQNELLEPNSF
Outline: as §1

[6] = target: T5, EHF (Homo sapiens, UniProt Q9NZC4 1-300); conditions: protein: recombinant; tags: N-terminal GST; dsDNA, one strand shown
T5 sequence: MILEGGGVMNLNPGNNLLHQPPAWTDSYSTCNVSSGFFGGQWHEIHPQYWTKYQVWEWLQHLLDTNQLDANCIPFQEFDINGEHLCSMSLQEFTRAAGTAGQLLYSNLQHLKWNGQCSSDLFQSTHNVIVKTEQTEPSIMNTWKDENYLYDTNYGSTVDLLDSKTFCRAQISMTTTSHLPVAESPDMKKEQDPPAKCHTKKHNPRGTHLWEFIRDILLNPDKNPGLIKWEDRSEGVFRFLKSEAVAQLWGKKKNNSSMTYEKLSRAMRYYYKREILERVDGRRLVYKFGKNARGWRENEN
Outline: as §1

[7] = target: SPI1 (Homo sapiens, UniProt P17947 1-270); conditions: protein: recombinant; tags: N-terminal GST; dsDNA, one strand shown
Outline: as §1

[8] = target: SPIB (Homo sapiens, UniProt Q01892 1-262); conditions: protein: recombinant; tags: N-terminal GST; dsDNA, one strand shown
Chain of SPIB (Q01892 whole entry): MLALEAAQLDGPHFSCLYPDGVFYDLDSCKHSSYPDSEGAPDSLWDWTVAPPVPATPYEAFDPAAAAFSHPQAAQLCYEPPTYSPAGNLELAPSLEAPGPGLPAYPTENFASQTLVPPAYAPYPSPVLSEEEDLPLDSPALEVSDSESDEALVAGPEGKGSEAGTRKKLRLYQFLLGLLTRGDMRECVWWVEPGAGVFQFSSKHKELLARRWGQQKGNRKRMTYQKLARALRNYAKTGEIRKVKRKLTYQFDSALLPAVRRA
Outline: as §1

[9] = target: T6, ELK3 (Homo sapiens, UniProt P41970 1-407); conditions: protein: recombinant; tags: N-terminal GST; dsDNA, one strand shown
T6 sequence: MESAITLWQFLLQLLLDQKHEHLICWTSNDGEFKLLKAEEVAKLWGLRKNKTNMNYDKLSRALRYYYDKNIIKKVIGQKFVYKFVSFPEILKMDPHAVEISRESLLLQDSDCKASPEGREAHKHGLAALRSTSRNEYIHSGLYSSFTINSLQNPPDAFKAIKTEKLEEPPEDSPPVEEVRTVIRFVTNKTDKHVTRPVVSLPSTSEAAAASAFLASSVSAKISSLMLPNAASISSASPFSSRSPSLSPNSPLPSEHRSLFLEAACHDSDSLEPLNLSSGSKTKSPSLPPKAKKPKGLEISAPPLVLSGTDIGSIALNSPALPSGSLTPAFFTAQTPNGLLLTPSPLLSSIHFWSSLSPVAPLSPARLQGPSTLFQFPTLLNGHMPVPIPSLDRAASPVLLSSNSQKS
Outline: as §1

[10] = target: T7, FEV (Homo sapiens, UniProt Q99581 1-238); conditions: protein: recombinant; tags: N-terminal GST; dsDNA, one strand shown
T7 sequence: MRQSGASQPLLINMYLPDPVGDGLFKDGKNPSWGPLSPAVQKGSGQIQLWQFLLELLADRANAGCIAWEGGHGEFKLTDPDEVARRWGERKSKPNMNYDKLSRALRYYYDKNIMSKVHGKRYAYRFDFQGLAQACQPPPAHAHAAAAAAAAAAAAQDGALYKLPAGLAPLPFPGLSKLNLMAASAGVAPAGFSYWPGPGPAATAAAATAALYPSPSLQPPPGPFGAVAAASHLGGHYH
Outline: as §1

[11] = target: ETV5 (Homo sapiens, UniProt P41161 1-510); conditions: protein: recombinant; tags: N-terminal GST; dsDNA, one strand shown
Chain of ETV5 (P41161 whole entry): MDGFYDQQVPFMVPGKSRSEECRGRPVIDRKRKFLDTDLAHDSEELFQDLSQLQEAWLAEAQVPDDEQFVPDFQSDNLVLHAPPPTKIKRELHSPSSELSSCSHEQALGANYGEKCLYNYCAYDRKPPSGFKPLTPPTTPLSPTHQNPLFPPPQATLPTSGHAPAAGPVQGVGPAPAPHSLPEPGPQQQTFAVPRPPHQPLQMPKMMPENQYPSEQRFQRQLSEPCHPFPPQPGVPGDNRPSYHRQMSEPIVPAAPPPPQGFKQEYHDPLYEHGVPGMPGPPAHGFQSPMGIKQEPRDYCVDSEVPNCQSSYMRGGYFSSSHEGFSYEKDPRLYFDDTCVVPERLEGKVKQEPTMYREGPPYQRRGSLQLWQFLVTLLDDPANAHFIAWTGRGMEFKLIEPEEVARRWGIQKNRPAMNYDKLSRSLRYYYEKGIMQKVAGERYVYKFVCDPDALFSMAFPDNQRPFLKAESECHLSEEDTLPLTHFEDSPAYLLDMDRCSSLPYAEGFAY
Outline: as §1

[12] = target: HSF1 (Homo sapiens, UniProt Q00613 1-529); conditions: protein: recombinant; tags: N-terminal GST; chain copies: 3; dsDNA, one strand shown
Chain of HSF1 (Q00613 whole entry): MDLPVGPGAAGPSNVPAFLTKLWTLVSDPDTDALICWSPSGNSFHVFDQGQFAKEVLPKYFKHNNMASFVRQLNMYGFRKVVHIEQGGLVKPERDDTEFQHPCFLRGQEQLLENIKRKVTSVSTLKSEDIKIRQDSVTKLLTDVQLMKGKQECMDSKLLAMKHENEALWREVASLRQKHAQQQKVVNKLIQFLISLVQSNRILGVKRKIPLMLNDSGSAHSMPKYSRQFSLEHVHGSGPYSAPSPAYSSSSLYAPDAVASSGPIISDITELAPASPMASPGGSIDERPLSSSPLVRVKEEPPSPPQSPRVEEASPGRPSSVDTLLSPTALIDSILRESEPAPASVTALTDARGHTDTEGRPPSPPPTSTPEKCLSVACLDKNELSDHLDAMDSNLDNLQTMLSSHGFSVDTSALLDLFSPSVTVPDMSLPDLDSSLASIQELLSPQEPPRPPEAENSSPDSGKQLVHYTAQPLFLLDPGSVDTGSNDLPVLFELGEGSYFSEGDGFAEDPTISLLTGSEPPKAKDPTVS
Outline: as §1

[13] = target: T8, SPIC (Homo sapiens, UniProt Q8N5J4 1-248); conditions: protein: recombinant; tags: N-terminal GST; dsDNA, one strand shown
T8 sequence: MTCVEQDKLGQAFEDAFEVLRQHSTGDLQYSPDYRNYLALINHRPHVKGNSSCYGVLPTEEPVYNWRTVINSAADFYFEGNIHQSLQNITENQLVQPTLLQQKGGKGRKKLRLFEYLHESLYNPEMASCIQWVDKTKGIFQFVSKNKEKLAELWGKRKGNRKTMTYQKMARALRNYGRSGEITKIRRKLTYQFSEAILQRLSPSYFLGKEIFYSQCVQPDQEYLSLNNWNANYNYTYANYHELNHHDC
Outline: as §1

[14] = target: ELF4 (Homo sapiens, UniProt Q99607 1-663); conditions: protein: recombinant; tags: N-terminal GST; dsDNA, one strand shown
Chain of ELF4 (Q99607 whole entry): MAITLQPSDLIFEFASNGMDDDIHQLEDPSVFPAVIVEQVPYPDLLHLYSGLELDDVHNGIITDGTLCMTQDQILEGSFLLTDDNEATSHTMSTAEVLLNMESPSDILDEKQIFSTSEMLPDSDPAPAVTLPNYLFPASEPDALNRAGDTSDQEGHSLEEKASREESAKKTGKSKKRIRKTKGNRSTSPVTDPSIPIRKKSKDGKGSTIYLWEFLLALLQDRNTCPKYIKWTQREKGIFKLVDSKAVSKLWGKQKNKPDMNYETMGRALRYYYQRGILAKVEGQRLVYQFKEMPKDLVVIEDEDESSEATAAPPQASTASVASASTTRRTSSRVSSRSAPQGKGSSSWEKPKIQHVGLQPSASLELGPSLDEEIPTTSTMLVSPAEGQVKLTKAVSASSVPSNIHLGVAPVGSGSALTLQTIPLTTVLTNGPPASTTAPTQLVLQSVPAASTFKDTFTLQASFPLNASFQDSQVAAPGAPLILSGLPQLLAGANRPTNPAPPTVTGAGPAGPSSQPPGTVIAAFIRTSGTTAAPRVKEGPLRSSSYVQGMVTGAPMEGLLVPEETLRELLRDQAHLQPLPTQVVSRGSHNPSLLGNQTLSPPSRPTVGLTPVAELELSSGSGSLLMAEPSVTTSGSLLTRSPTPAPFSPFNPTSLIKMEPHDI
Outline: as §1

[15] = target: T9, ELK4 (Homo sapiens, UniProt P28324-2 1-405); conditions: protein: recombinant; tags: N-terminal GST; dsDNA, one strand shown
T9 sequence: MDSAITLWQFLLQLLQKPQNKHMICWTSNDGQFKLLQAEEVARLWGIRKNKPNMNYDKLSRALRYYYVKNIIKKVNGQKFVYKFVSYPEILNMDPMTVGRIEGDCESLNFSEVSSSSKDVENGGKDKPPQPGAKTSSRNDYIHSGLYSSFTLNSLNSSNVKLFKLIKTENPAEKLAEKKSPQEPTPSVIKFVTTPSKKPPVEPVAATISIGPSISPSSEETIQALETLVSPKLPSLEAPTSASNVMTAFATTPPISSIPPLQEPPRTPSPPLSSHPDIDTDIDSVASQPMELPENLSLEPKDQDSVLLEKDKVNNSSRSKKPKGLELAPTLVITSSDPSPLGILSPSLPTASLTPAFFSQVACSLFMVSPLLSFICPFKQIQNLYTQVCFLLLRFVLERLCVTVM
Outline: as §1

[16] = target: T10, ETV2 (Homo sapiens, UniProt O00321 1-342); conditions: protein: recombinant; tags: N-terminal GST; dsDNA, one strand shown
T10 sequence: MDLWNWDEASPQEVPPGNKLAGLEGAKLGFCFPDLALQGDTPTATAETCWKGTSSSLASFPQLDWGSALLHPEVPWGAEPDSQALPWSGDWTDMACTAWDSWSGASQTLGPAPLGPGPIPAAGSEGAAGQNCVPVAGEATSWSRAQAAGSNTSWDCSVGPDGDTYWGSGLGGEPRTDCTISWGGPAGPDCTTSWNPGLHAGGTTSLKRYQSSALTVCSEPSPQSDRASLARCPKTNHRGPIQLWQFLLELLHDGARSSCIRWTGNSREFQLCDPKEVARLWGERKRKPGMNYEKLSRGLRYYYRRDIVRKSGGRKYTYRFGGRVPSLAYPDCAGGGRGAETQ
Outline: as §1

[17] = target: T11, ELF3 (Homo sapiens, UniProt P78545 1-371); conditions: protein: recombinant; tags: N-terminal GST; dsDNA, one strand shown
T11 sequence: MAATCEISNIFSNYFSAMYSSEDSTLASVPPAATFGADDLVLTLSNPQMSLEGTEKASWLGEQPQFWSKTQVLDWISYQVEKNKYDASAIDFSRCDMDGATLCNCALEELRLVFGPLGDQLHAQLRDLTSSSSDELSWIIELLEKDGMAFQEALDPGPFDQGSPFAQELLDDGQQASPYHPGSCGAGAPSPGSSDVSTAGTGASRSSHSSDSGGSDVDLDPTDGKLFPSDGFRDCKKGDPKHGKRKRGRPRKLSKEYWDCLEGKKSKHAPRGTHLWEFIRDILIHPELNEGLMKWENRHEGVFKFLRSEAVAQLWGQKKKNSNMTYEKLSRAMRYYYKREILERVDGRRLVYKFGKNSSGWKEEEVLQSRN
Outline: as §1

[18] = target: CRX (Homo sapiens, UniProt O43186 1-299); conditions: protein: recombinant; tags: N-terminal GST; dsDNA, one strand shown
Chain of CRX (O43186 whole entry): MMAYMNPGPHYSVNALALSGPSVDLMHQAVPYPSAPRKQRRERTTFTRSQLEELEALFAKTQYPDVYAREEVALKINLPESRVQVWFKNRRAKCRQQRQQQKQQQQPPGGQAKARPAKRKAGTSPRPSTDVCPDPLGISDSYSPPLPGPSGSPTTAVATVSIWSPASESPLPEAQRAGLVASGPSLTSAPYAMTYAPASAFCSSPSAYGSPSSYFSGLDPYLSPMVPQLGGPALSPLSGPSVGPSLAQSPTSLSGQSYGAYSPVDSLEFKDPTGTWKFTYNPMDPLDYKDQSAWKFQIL
Outline: as §1

[19] = target: ETV1 (Homo sapiens, UniProt P50549 1-477); conditions: protein: recombinant; tags: N-terminal GST; dsDNA, one strand shown
Chain of ETV1 (P50549 whole entry): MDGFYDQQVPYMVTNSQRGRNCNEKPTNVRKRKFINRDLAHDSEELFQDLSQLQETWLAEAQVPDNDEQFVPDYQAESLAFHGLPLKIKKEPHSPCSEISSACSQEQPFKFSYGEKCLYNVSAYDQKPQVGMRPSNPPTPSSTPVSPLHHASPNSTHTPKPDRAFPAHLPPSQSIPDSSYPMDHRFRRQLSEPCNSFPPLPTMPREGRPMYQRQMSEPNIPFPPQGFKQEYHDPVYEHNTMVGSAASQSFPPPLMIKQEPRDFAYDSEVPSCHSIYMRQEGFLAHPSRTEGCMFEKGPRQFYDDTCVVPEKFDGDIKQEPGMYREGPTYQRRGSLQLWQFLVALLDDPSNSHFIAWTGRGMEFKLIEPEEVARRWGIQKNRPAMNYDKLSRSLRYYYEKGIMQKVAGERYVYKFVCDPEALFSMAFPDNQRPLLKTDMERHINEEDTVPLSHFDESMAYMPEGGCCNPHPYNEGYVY
Outline: as §1

CCCTTA
binding signal [1]: 1.29 fold enrichment (6-mer frequency, TF over GST control) | binding signal [2]: 1.24 fold enrichment (6-mer frequency, TF over GST control) | binding signal [3]: 1.24 fold enrichment (6-mer frequency, TF over GST control) | binding signal [4]: 1.28 fold enrichment (6-mer frequency, TF over GST control) | binding signal [5]: 1.3 fold enrichment (6-mer frequency, TF over GST control) | binding signal [6]: 1.32 fold enrichment (6-mer frequency, TF over GST control) | binding signal [7]: 1.31 fold enrichment (6-mer frequency, TF over GST control) | binding signal [8]: 1.35 fold enrichment (6-mer frequency, TF over GST control) | binding signal [9]: 1.25 fold enrichment (6-mer frequency, TF over GST control) | binding signal [10]: 1.24 fold enrichment (6-mer frequency, TF over GST control) | binding signal [11]: 1.28 fold enrichment (6-mer frequency, TF over GST control) | binding signal [12]: 1.28 fold enrichment (6-mer frequency, TF over GST control) | binding signal [13]: 1.31 fold enrichment (6-mer frequency, TF over GST control) | binding signal [14]: 1.39 fold enrichment (6-mer frequency, TF over GST control) | binding signal [15]: 1.21 fold enrichment (6-mer frequency, TF over GST control) | binding signal [16]: 1.41 fold enrichment (6-mer frequency, TF over GST control) | binding signal [17]: 1.29 fold enrichment (6-mer frequency, TF over GST control) | binding signal [18]: 1.59 fold enrichment (6-mer frequency, TF over GST control) | binding signal [19]: 1.21 fold enrichment (6-mer frequency, TF over GST control)
